Gli-Sufu block = antagonists of Gli-Sufu signaling | actives 0.74% (n = 340,000) | inhibition, % at 5 µM | AID 588413 | Sufu-KO-LIGHT fibroblasts, Gli luciferase reporter luminescence;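 active = inhibition above about 55%, limit read from the data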;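 also: 0% = DMSO-treated cells and 100% = wells with medium but no cells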
Mdm2 MdmX PPI = human Mdm2/MdmX binding inhibition | O15151+Q00987 | SaOS-2 split-luciferase Mdm2/MdmX complementation, luminescence | inhibition, % at 8 µM | actives 3% (n = 330,000) | AID 485346;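 active = inhibition of at least 50% at 8 µM in the primary screen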
CSC inhib = cancer stem cell inhibition. cancer stem cell-like cells viability, luminescence. AID 2717. actives 1.1% (n = 300,000). inhibition, % at 7.5 µM; in the data active = inhibition above about 75%; tested in HMLE shEcad cells
Jurkat NFkB inh = lowers PMA/ionomycin-induced NF-kB signal in Jurkat cells | PMA/ionomycin-induced NF-kB luciferase reporter, luminescence | inhibition, % at 4 µM | actives 0.53% (n = 330,000); in the data active = inhibition above about 50%
aSyn 5UTR inh = MLPCN primary screen, SNCA 5' untranslated region | actives 0.82% (n = 300,000) | inhibition, % (tested at 7.5 µM) | alpha-synuclein 5'UTR reporter, inhibitor activity; in the data active = inhibition above about 60%;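 also: H4 neuroglioblastoma cells stably carrying SNCA 5'UTR luciferase fusion; 0% = DMSO wells and 100% = positive control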
697 NFkB inh = inhibitors of the PMA/ionomycin-induced NF-kB reporter in 697 B cells; 697 B-cell NF-kB luciferase reporter, 16 h; inhibition, % at 4 µM; actives 0.33% (n = 330,000); AID 435022; in the data active = inhibition above about 35%
Mdm2-MdmX conf = human Mdm2/MdmX binding inhibition, confirmed; luminescent assay; actives 55% (n = 10,000); inhibition, % at 8 µM; shares compounds with Mdm2 MdmX PPI; in the data active = inhibition above about 40%
FLuc counter = inhibits full-length luciferase, flagging false Mdm2/MdmX hits; shares compounds with Mdm2 MdmX PPI; SaOS-2 full-length luciferase counterscreen, luminescence; inhibition, % at 8 µM; actives 77% (n = 6,200);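 active = mean inhibition at 8 µM reaching about 37%, which flags the compound as non-specific, limit read from the data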;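 also: p53-null SaOS-2 cells with luciferase driven by a doxycycline-inducible promoter; compound on cells about two nights before reading with doxycycline added after day one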
* hit, by the source's call; · = no result given. In the library only some 4.5% were active in any assay of this set; here they are far more common.

SMILES	Gli-Sufu block	Mdm2 MdmX PPI	CSC inhib	Jurkat NFkB inh	aSyn 5UTR inh	697 NFkB inh	Mdm2-MdmX conf	FLuc counter
O=C(Nc1ccc(OC(F)(F)F)cc1)c1ccc(S(=O)(=O)N2CCOCC2)o1	0	14	11	-2	·	-6	·	·
CCCCC1(Cc2ccc([N+](=O)[O-])cc2)C(=O)N(c2ccccc2)N(c2ccccc2)C1=O	41	97*	6	13	16	6	97*	47*
O=c1c2ccccc2nc2sc(Nc3cccc(Cl)c3)nn12	8	73*	-9	-82	·	-70	-21	·
Cc1ccc2c(c1)Oc1ccc([N+](=O)[O-])cc1C(=O)N2	35	-15	-4	-4	-5	7	·	·
COc1ccc(Nc2nc(N)c(C(=O)c3ccc(F)cc3)s2)cc1	1	51*	62	23	70*	-21	52*	81*
CC(C)(C)C(C(=O)Oc1ccccc1)c1ccccc1 (stereo not drawn)	14	7	-1	0	·	21	·	·
O=C(Cc1csc(Nc2nc(=S)[nH]c3ccccc23)n1)NCc1cccc(Cl)c1	13	85*	-6	0	·	3	18	·
O=C(Nc1nccs1)c1ncc(Cl)c(Cl)c1Cl	-1	-4	13	-8	-76	1	·	·
COc1cccc(-c2nc(N)nc(SC)c2C#N)c1	-2	0	-2	-10	-13	0	·	·
NNc1nc2sc3c(c2c(=O)n1C1CCCCC1)CCN(Cc1ccccc1)C3	7	55*	48	-7	-4	-23	8	·
CN1CCN(C(=O)c2ccc3c(c2)N(C)C(=O)/C(=C/c2cccc(Cl)c2)S3)CC1	4	46	-15	4	-35	-20	·	·
O=c1c2cc(Br)ccc2nc(-c2cccc(C(F)(F)F)c2)n1O	11	55*	14	1	51	15	42*	30
CC(=O)N(C(C)=O)c1ncc2c([nH]c3ccccc32)c1C#N	-14	82*	1	36	65*	25	86*	33
O=c1c2ccccc2nc(N/N=C/c2c(O)ccc3ccccc23)n1O	33	71*	112*	1	82*	-190	68*	36
Cc1cc(-c2cc(C(=O)Nc3ccccc3)on2)nc(NC2CCCC2)n1	·	28	-2	2	38	4	·	·
COc1ccc(-c2ccc3c(c2)S(=O)(=O)c2cccc(C(=O)NCc4ccccc4Cl)c2C3=O)cc1OC	-4	22	-5	-5	·	10	·	·
O=C(c1cc(-c2ccc(Br)cc2)n[nH]1)N1CCN(C(=O)c2ccccc2Br)CC1	7	5	-4	0	39	4	·	·
Cc1ccccc1CS(=O)(=O)c1nnc([C@H](Cc2ccccc2)NC(=O)OC(C)(C)C)o1	-1	100*	99*	15	20	-18	53*	1
O=C(N/N=C/c1ccc(Cl)c([N+](=O)[O-])c1)c1cc(-c2ccc3c4c(cccc24)CC3)n[nH]1	-5	100*	136*	5	12	21	91*	61*
CCOc1ccc(-c2nn(-c3ccccc3)cc2/C=C2\SC(N)=NC2=O)cc1C	-8	67*	33	0	-32	-7	22	·
CCc1ccc(NC(=O)CSc2ccc(-c3ccccn3)nn2)cc1	-29	71*	6	-2	7	-26	45*	73*
COc1ccc(C(=O)Nc2ccc(/C(C)=N/NC(=O)c3ccccc3O)cc2)cc1OC	-11	6	9	-14	-69	-15	·	·
Cc1cc(C(C)(C)C)ccc1OCCN(C)C	-7	8	-1	-2	12	21	·	·
O=C(Nc1ccc(N2CCN(c3ccc(C(F)(F)F)cn3)CC2)nc1)c1cccs1	23	56*	-2	18	-24	-25	6	·
COc1ccc(CN2CCN(C(=O)CC(C)C)CC2)c(OC)c1OC	9	-5	-10	10	-29	18	·	·
SMILES	Gli-Sufu block	Mdm2 MdmX PPI	CSC inhib	Jurkat NFkB inh	aSyn 5UTR inh	697 NFkB inh	Mdm2-MdmX conf	FLuc counter
Cc1nc(N/N=C/c2ccc(O)cc2)c2cnn(-c3ccccc3)c2n1	13	59*	-7	3	-6	-16	-3	·
COc1cc(/C=N/Nc2nnc3c(n2)[nH]c2ccccc23)ccc1O	-11	·	4	·	-60	·	·	·
Fc1cccc(COc2ccccc2CNc2ccccc2)c1	-6	·	22	·	-6	·	·	·
COc1cccc(-c2c(-c3cc(OC)cc(OC)c3)n(C)c3ccc(-c4cnc(N5CCOCC5)nc4)cc23)c1	8	71*	42	12	·	-27	-6	·
COc1cc(C(=O)Nc2ccc3c(c2)N(C(=O)CCN(C)C)c2ccccc2CC3)cc(OC)c1OC	29	61*	-2	3	2	30	41*	100*
CC(C)(C)c1ccc(-c2nc(N)nc(N)n2)cc1	0	4	-11	-18	-89	-18	·	·
CCCNC(=O)CCn1nc(-c2ccc(C)cc2)c2ccccc2c1=O	4	11	-6	-7	17	12	·	·
O=C(C1=C[C@@H](c2ccccc2)C[C@@H](OCc2ccc(CO)cc2)O1)N1CCN(Cc2ccc3c(c2)OCO3)CC1	17	52*	45	44	-5	4	48*	69*
COc1ccc(C2=Nn3c(nnc3-c3ccccc3Cl)SC2)cc1OC1CCCC1	-1	73*	·	-3	·	-14	49*	54*
CCn1c(=O)cc(SCC(=O)NCc2ccc(C)cc2)c2ccccc21	-16	32	28	26	-14	12	·	·
Cc1ccc(-c2cc(NC(=O)CCl)n(-c3ccccc3)n2)cc1	-3	92*	96*	13	-54	16	19	·
Cc1ccc(NC(=O)COc2ccccc2C(=O)Nc2ccccc2)cc1Cl	-10	-20	9	3	-82	34	·	·
O=[N+]([O-])c1ccc(/C=N/n2cnc3ccccc32)s1	15	70*	100*	-3	68*	-1	60*	10
COC(=O)c1c(NC(=O)Cc2cccs2)sc(C(=O)NC2CCCCC2)c1C	-58	55*	-4	-29	-7	4	1	·
CCCn1c(CC)nc([N+](=O)[O-])c1Sc1ccc(C)cc1	0	64*	-9	3	-6	9	12	·
CC(=O)Nc1ccc(S(=O)(=O)/N=C2\C(=O)c3ccccc3C([O-])=C2n2cc[n+](-c3ccccn3)c2)cc1	-3	55*	56	2	23	-1	33	52*

Screening data (PubChem BioAssay)
